Source: PubChem
In the library only some 4.3% were active in any assay of this set; here they are far more common.
Giardia kill = Small Molecules that selectively kill Giardia lamblia: qHTS. Giardia lamblia trophozoite viability. activity change, % at 7.66 µM, hits read low. 0.15% of 340,000 active; in the data active = activity change below about -80%; inconclusive = between about -30% and that limit;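 also: parasites exposed to compound for two days anaerobically before the ATP read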
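Anaerobic 48 hrs incubation at 37 deg C of 100 trophozoites/well with test compounds; ATPLite 1-Step luminescence, 15-30 min RT, reports cellular ATP as viability.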
uPA generation = qHTS for Inhibitors of Cell Surface uPA Generation; AID 540303, 2011; cell surface uPA generation assay, qHTS; 0.31% of 330,000 active; Potency, µM (series often up to 38.3 µM), actives largely listed as inhibitors; active = well fitted inhibition curve with a large enough effect; inconclusive = small, poorly fitted or top-dose-only effect; inactive = no such curve, though single readings can be large or run the other way; tested in mouse RAW 264.7 cells; also: nearly all actives have a fitted effect of over 55% in size
MCF10A rerep = A quantitative high throughput screen for small molecules that induce DNA re-replication in MCF 10a normal breast cells. MCF 10A DNA re-replication, Hoechst nuclear intensity, 48 h. Potency, µM (titrated, usually from 46.1 µM), usual class: activators. 2.9% of 350,000 active. AID 624296, 2012; also: nearly all actives have a fitted effect of over 50% in size
SW480 rerep = A quantitative high throughput screen for small molecules that induce DNA re-replication in SW480 colon adenocarcinoma cells | 1.8% of 340,000 active | SW480 DNA re-replication, Hoechst DNA content imaging, 48 h | Potency, µM (doses to about 46.1 µM), hits mostly activators | AID 624297, 2012; also: nearly all actives have a fitted effect of over 55% in size
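Cells (250 per well) received 23 nL compound or DMSO by pin tool and were kept 48 hr at 37 C, 5% CO2. Nuclei were then stained with Hoechst for 40 min and scanned for DNA content.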
Each line names hits and unclear results; the compound was inactive in the other large screens. Unless noted, calls follow the shape of the dose curve; as a rule, active = well fitted activation curve with a large enough effect; inconclusive = small, poorly fitted or top-dose-only effect; inactive = no such curve, though single readings can be large or run the other way.

Cc1ccc(-c2cc(C(=O)N/N=C/c3cccnc3)n[nH]2)o1	none
Cc1ccc(-c2nc(SCC(=O)Nc3cc(C)on3)c3c(=O)n(C)c(=O)n(C)c3n2)cc1	none
O=c1cc(-c2ccc(Cl)cc2)oc(=O)[nH]1	none
CN1C(=O)/C(=C/c2ccccc2F)Sc2ccc(C(=O)NCC3CCCO3)cc21 (configuration not stated)	MCF10A rerep inconclusive, SW480 rerep inconclusive
Cc1cc(C(=O)N2CC=C(c3ccccc3)CC2)c2ccccc2n1	MCF10A rerep inconclusive, SW480 rerep 1.3µM
O=C(CSc1ccc(-c2nc3ccccc3[nH]2)cn1)Nc1ccc(S(=O)(=O)N2CCCC2)cc1	none
CCOC(=O)c1sc2nc(C)cc(C)c2c1N	MCF10A rerep 18µM, SW480 rerep inconclusive
CC(C)(C)c1cc(Cl)c(O)c(NC(=S)NC(=O)c2cccnc2)c1	uPA generation inconclusive, MCF10A rerep 15µM
CCOc1ccc(S(=O)(=O)N2CCN(C(=O)c3cc4ccccc4o3)CC2)cc1	none
COc1ccc(CN(CCC(c2ccccc2)c2ccc(OC(C)C)cc2)C(=O)CCl)cc1OC (configuration not stated)	MCF10A rerep 4.6µM, SW480 rerep 3.7µM
CCC(C)N(C(=O)COC(=O)c1cc([N+](=O)[O-])ccc1N)C1CCS(=O)(=O)C1 (configuration not stated)	none
O=c1[nH]c(Nc2ccccc2)cc2cc(Br)ccc12	uPA generation inconclusive, MCF10A rerep inconclusive, SW480 rerep inconclusive
O=C(c1ccc(Cn2cc(Br)cn2)cc1)N1CCN(c2ccccc2)CC1	MCF10A rerep 21µM, SW480 rerep 15µM
COCc1cc(C)nc(SCc2nc3ccccc3c(=O)[nH]2)c1C#N	MCF10A rerep 2.06µM, SW480 rerep inconclusive
COc1ccccc1Nc1nc(C)nc2c1oc1ccccc12	MCF10A rerep 18.4µM
CC1=CCC2CC1C2(C)C (configuration not stated)	none (no result: Giardia kill, uPA generation)
COc1ccc(-c2n[nH]c(=S)n2/N=C/C=C/c2ccccc2OC)cc1	MCF10A rerep 4.6µM, SW480 rerep inconclusive
CC(C)Cn1c(C(C)C)nc([N+](=O)[O-])c1S(=O)(=O)c1ccc(F)cc1	MCF10A rerep 21µM, SW480 rerep 18µM (no result: uPA generation)
CC(C)c1ccc2c(c1)CCC1C(C)(CN)CCCC21C (configuration not stated)	MCF10A rerep 16.4µM, SW480 rerep 3.26µM
Cc1noc(C)c1C(=O)Nc1ccc(S(=O)(=O)N2CCC(C)CC2)cc1	SW480 rerep 18.4µM
CN1/C(=C\C(=O)c2cccs2)C(C)(C)c2ccccc21	MCF10A rerep 4.1µM, SW480 rerep inconclusive
CC(C)OC(=O)C(=O)NNc1ccccc1	MCF10A rerep 10µM
NS(=O)(=O)c1cccc(NS(=O)(=O)c2ccc3ccccc3c2)c1	none
CCOc1ccccc1NC(=O)CSc1nnc(CCC(=O)Nc2ccccc2F)n1C	none
CC(=O)Oc1ccc(C(=C2CCCCC2)c2ccc(OC(C)=O)cc2)cc1	none (no result: Giardia kill, uPA generation)
Cc1cccc(C2=NN(c3ccccc3)[C@@H](C(=O)N3CCOC3=O)[C@@H]2C)c1	none
COC(=O)c1cc(NC(=O)c2cc(-c3ccc(OC)cc3)oc2C(F)(F)F)ccc1N1CCOCC1	none
CCCCN1CN(S(=O)(=O)c2ccc(OC)cc2)c2nc3ccccc3nc21	none
CCOc1cc(/C=C2\SC(=Nc3ccc(CC)cc3)NC2=O)ccc1OCC(=O)O	MCF10A rerep 18µM, SW480 rerep inconclusive
CCOC(=O)N1CCN(C(=O)c2ccc3c(c2)sc2nc(-c4ccc(OC)cc4)cn23)CC1	none
O=C(c1cccc(S(=O)(=O)NCc2ccccc2)c1)N1CCN(c2ccccc2)CC1	uPA generation inconclusive, MCF10A rerep 6.5µM, SW480 rerep inconclusive
COc1cc2ccccc2cc1C(=O)N1CCc2ccccc21	MCF10A rerep 16µM, SW480 rerep inconclusive
CCN1C/C(=C/c2cccc([N+](=O)[O-])c2)C(=O)/C(=C/c2cccc([N+](=O)[O-])c2)C1	MCF10A rerep 0.82µM, SW480 rerep 3.66µM
COc1cc(-c2cc(C(=O)N3CCN(c4ccccn4)CC3)c3ccccc3n2)cc(OC)c1OC	MCF10A rerep inconclusive
Cc1ccc(OCCN(C)C(=O)C2CCC(=O)N(CCCN3CCCC3=O)C2)cc1 (configuration not stated)	none
O=C(CCCN1C(=O)S/C(=C\C=C\c2ccccc2)C1=O)Nc1ccc(O)cc1	MCF10A rerep 12µM, SW480 rerep inconclusive
CC(=O)O[C@H]1C2OC(=O)C(C)=C2[C@@H]2OC(=O)[C@]3(CCC4OC41C)OC23 (some centres not stated)	uPA generation 7.1µM, MCF10A rerep inconclusive
O=C(/C=C/c1cccc2ccccc12)c1ccncc1	Giardia kill inconclusive, MCF10A rerep 11.6µM, SW480 rerep inconclusive
Cc1ccc(C(=O)COC(=O)c2cn3ccccc3n2)cc1	MCF10A rerep 0.58µM
Cc1ccccc1C1NC(c2ccccc2C)C(C)C(=O)C1C (configuration not stated)	none
COc1cccc(-c2nc3ccccc3s2)c1	none
COc1ccc(C(=O)/C=C\c2ccc(NC(=O)c3cccs3)cc2)cc1	MCF10A rerep inconclusive, SW480 rerep 18µM
Cn1c2ccsc2c2ncn(Cc3ccc(F)cc3)c(=O)c21	MCF10A rerep inconclusive, SW480 rerep 0.26µM
CC(/C=N/NC(=O)c1ccncc1)=C\c1ccccc1	none
COc1ccc(-c2ccc(NC(=O)c3ccco3)cc2)nn1	Giardia kill -93, SW480 rerep inconclusive
O=c1[nH]c(/C(Cl)=C/c2cc(Cl)ccc2O)nc2cc(Cl)ccc12	MCF10A rerep 15µM
COc1ccc(-n2ncc3c2CC(C)(C)CC3NC(=O)c2c(C)cc(=O)oc2C)cc1 (configuration not stated)	none
CN(CC(=O)Nc1cc(S(=O)(=O)N2CCCC2)ccc1Cl)Cc1nc2ccccc2c(=O)[nH]1	none
CCOC(=O)c1c(CCl)nc2ccccc2c1-c1ccccc1	MCF10A rerep inconclusive, SW480 rerep inconclusive
CCCCCCCCOC(=O)c1cc([N+](=O)[O-])c(Sc2ncnc3nc[nH]c23)c([N+](=O)[O-])c1	SW480 rerep inconclusive
COc1ccc(CC(=O)Nc2ccc(S(=O)(=O)Nc3ncccn3)cc2)cc1OC	SW480 rerep 16.4µM
O=C(Nc1ccc(-c2n[nH]c(=S)o2)cc1)c1ccccc1Br	none
O=C1c2cccc3c(N4CCCCC4)ccc(c23)C(=O)N1c1ccc(O)cc1	MCF10A rerep 5.8µM, SW480 rerep 12µM
Cc1ccccc1Nc1c(-c2ccccn2)nc2c(C)cccn12	none
